Tau FP inhib: blocks human tau fibril formation measured by polarization; K18 P301L tau heparin fibrillization, Alexa594 FP, 6 h; hit rate 0.39% among 280,000; Potency, µM (top dose mostly 57.7 µM), actives largely listed as inhibitors; AID 1468; further: nearly all actives have a fitted effect of over 55% in size
Target sequence (P10636 561-689 P618L limits assumed): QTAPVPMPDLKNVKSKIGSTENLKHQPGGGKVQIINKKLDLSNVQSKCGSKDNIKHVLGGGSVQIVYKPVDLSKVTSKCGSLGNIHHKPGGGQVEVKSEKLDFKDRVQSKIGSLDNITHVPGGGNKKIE
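Quantitative HTS format: compounds meet 15 uM recombinant K18 P301L tau and Alexa 594-tau tracer in 100 mM sodium acetate pH 7; 20 uM heparin triggers fibrillization at 37 C over 6 hr; FP gives the signal.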
FBPA coupling cs: coupling enzyme interference in Giardia aldolase counter-screen. coupling enzyme system counterscreen, AmpLite Red fluorescence. activity change, negative = inhibition, % at 58.2 µM, hits read low. hit rate 0.67% among 290,000. AID 2472; in the data active means activity change below about -30%
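Counterscreen lacking aldolase: glyceraldehyde-3-phosphate coupling-enzyme reagent preincubated 10 min at RT with compound (at 57.5 uM final), then substrate/coupling system with AmpLite Red added; fluorescence read at 525/598 nm after 20 min RT.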
Tau fibril ThT: inhibitors of human tau fibril formation, thioflavin T binding | P10636 | recombinant tau K18 P301L, heparin-induced fibrillization, ThT fluorescence | Potency, µM (highest dose often 57.4 µM), usual class: inhibitors | hit rate 2.1% among 270,000 | AID 1460; further: nearly all actives have a fitted effect of over 55% in size
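Fibril formation assay: tau K18 P301L at 15 uM with trace Alexa 594 label, heparin inducer 20 uM, pH 7 sodium acetate buffer, 37 C for 6 hr; endpoint ThT signal.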
Tau fluor cs: counter-screen for tau fibril formation inhibitors | tau K18 P301L (four-repeat tau fragment) Alexa594 fluorescence, heparin fibrillization | Potency, µM (doses to about 57.7 µM) | hit rate 0.93% among 280,000; further: nearly all actives have a fitted effect of over 55% in size
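Human K18 P301L tau (15 uM unlabeled plus 0.24 uM Alexa 594-labeled, final) in 100 mM sodium acetate pH 7 was mixed with compound and 20 uM heparin and incubated 6 hr at 37 C.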
Numbers stand for hits; 0 = inactive; ? = inconclusive; - = no result shown; ! = a repeat was not active; [ ] = dose if it differs, or a comment. In the library only some 2.7% were active in any assay of this set; here they are far more common. Unless noted, the call rests on the fitted dose curve; in most records, active means well fitted curve in the direction sought with a large enough effect; inconclusive means small, poorly fitted or top-dose-only effect, or another doubt; inactive means no such curve, though single readings can be large; an effect the other way counts as inactive or inconclusive.

SMILES	Tau FP inhib	FBPA coupling cs	Tau fibril ThT	Tau fluor cs
N#Cc1c(-c2ccccc2)cc(-c2ccccc2)nc1SCC(O)CS(=O)(=O)Cc1ccc(Cl)cc1 (stereo not drawn)	14µM	-	14µM	?
Cc1ccc(C2(c3ccc(C)cc3)CC2C(=O)Nc2ccc([N+](=O)[O-])cc2O)cc1 (stereo not drawn)	?	0	0	10µM[quencher]
CC(C)c1ccc2occ(CC(=O)Nc3cccc(C(F)(F)F)c3)c2c1	17.8µM	-	0	?
Cc1ccc(NC(=O)CC2Nc3cccc4cccc(c34)NC2=O)cc1 (stereo not drawn)	?	-	14µM	14µM[quencher]
CN(C)CCCNc1cc(N2CCN(C3CCCCC3)CC2)c2noc3c2c1C(=O)c1ccccc1-3	?	-	3.5µM	?
CN1\C(=C/C=C/C=C/C=[N+](C)C)C(C)(C)c2ccccc21	?	0	3.55µM	1.58µM[fluorescent]
O=C(c1cc(C(F)(F)F)cc(C(F)(F)F)c1)N1CCC2(CC1)CCN(c1ccccn1)CC2	-	0	-	-
O=S(=O)(NCc1nc2cccnc2n1Cc1ccc(F)cc1)c1ccc(Cl)s1	0	-	0	0
CN(C)/N=C/C=C1\CC/C(=C\c2ccc(Br)cc2)C1=O	0	0	0.891µM	?
COc1ccc(NC(=O)CSc2nc(-c3ccc(OC)c(OC)c3)[nH]c2-c2ccc(C)cc2)cc1	0	-	0	4.47µM[quencher]
Cc1cc2nc3c(=O)[nH]c(=O)nc-3n(CC(O)C(O)C(O)CO)c2cc1C (stereo not drawn)	0	-33.4!	?	0
COc1cc(/C=C(\NC(=O)c2ccccc2)C(=O)N2CC3CC(C2)c2cccc(=O)n2C3)cc(OC)c1OC (stereo not drawn)	0	0	-	0
c1cc2c3c(cccc3c1)C(N1CCOCC1)=N2	0	-51	0	0
NS(=O)(=O)c1ccc(N=Nc2c(=O)[nH]n3c(=O)c4c([nH]c23)CCCC4)cc1	0	0	7.9µM	0
COc1cc(/C=C(\C#N)c2nc3ccccc3[nH]2)cc(Cl)c1OCc1ccccc1Cl	?	-	0	?
C=CCN1C(=O)/C(=C2/C(=O)N(CC(=O)O)c3ccccc32)S/C1=N/c1nccs1	0	0	7.08µM	?
CN(C(=O)c1cc2c(=O)oc3ccccc3c2s1)c1ccc(F)cc1	0	-	0	0
CC(C)NC(=O)c1sc2nc(-c3cccs3)cc(-c3cccs3)c2c1N	0	0	?	0
O=c1[nH]c2ccccc2c(O)c1O	7.08µM	-72.8	3.16µM	0
Cc1cc(C)c(C)c(N=Nc2nc3ccccc3n2C)c1C	0	0	8.91µM	?
CC(=O)Nc1cccc(-c2csc(Nc3ccc(Cl)cn3)n2)c1	0	0	?	13µM[quencher]
CCCN1C(=O)/C(=C\c2nc3ccccc3c(=O)[nH]2)c2ccccc21	0	0	22.4µM	0
CC(=O)OC[C@@]1(O)C[C@@]23CC[C@@H]4c5ccoc5CC[C@@]4(C)[C@@H]2CCC1C3	0	0	0	0
CCCC[C@@H]1C[C@H]1C(NC(=O)c1cccnc1)c1ccc(-c2ccccc2)cc1 (stereo partly drawn)	0	0	0	0
Cc1ccc(-n2nc3c(=O)n(C(C)C(=O)NCc4ccc(OC(C)C)cc4)nc(C)c3c2C)cc1 (stereo not drawn)	0	-	?	0
SMILES	Tau FP inhib	FBPA coupling cs	Tau fibril ThT	Tau fluor cs
COc1ccc(CNC(=O)c2cn(-c3cccc(OC)c3)c(=O)c3ccccc23)cc1	0	-	0	0
Cc1ccc(CNC(=O)CSc2nc3ccsc3c(=O)n2-c2ccc(C(=O)O)cc2)cc1	0	-	0	0
Cc1cccc(NC(=O)c2nc[nH]c2C(=O)N[C@@H](Cc2ccccc2)C(=O)OC(C)(C)C)c1	8.9µM	0	?	?
Cc1cccc(C)c1-n1ncc(C(=O)N2CCN(c3ccccc3)CC2)c1C1CCN(C(=O)OC(C)(C)C)CC1	0	-	?	0
O=C(Nc1cc(Br)c(O)c(Br)c1)c1cccc(NC(=O)c2ccco2)c1	-	0	-	-
COc1ccccc1C(=O)NC(=S)N1CCCc2ccccc21	0	-39	0	0
COc1ccc(-n2c(=O)c3ccc(C(=O)NCc4ccc(C)cc4)cc3n(Cc3ccc(Cl)cc3)c2=O)cc1	?	-	0	0
Cc1ccc(CSc2nc3c([nH]c4ccccc43)c(=O)n2C)cc1	0	-	0	0
Cc1cccc(CSc2nc(=O)c3c(n2C)NC(=O)CC3c2cc(F)cc(F)c2)c1 (stereo not drawn)	0	-	0	0
CCOC(=O)C1=C(CCl)NC(=O)NC1c1ccc2c(c1)OCO2 (stereo not drawn)	-	0	-	-
COc1cc(/C=N/NC(=O)Cc2ccccc2)cc([N+](=O)[O-])c1O	-	0	-	-
COc1ccccc1NC(=O)c1c(NCc2ccc(OC)c(OC)c2OC)sc2c1CCC2	0	-	?	0
CC(C)(C)c1ccc(C(=O)Nc2sc3c(c2C(=O)O)CCC3)cc1	0	0	14µM	?
O=C(O)C(Cc1ccccc1)N1C(=O)/C(=C/C=C/c2ccco2)SC1=S (stereo not drawn)	?	0	7.94µM	?
Nc1c(C(=O)NCC2CCCO2)sc2nc3c(c(-c4ccco4)c12)CC/C3=C\c1ccco1 (stereo not drawn)	?	0	16µM	?
COc1ccccc1C(NC(C)=O)c1cc(Cl)c2cccnc2c1O (stereo not drawn)	-	0	-	-
COc1ccc(C(=O)Oc2c(Sc3ccc(Cl)cc3)c(C)nn2C(C)(C)C)cc1OC	?	-	?	0
COc1ccc(CC(=O)NCC(c2cccs2)S(=O)(=O)c2ccc(Cl)cc2)cc1 (stereo not drawn)	0	-	0	0
CCCCC(=O)N/N=C/c1ccc(Sc2cccc3cccnc23)o1	0	-35	0	?
COc1ccc2c(c1)-c1nc(/N=C/c3cccc(OC)c3O)sc1CC2	0	0	0	0
CCCCNC(=O)C(CC)Sc1nc2ccccc2c(=O)n1Cc1ccco1 (stereo not drawn)	0	-	0	0
COc1cc(Br)cc(CNc2ccc(F)c([N+](=O)[O-])c2)c1O	0	0	15.8µM	25.1µM[quencher]
COc1cccc(-n2c(C)c3c(OC)cccc(=O)c3c2C)c1	?	0	25.1µM	0
COc1ccccc1N=Nc1nc(-c2ccccc2)c(-c2ccccc2)[nH]1	0	0	3.5µM	?
COC(=O)C1=C(O)/C(=C\c2ccc(CNS(=O)(=O)c3ccccc3)o2)N=C1C	?	0	14.1µM	?
SMILES	Tau FP inhib	FBPA coupling cs	Tau fibril ThT	Tau fluor cs
CC(=O)N1C(=O)/C(=C2\SC(=S)N(NS(=O)(=O)c3ccc(C)cc3)C2=O)c2ccccc21	?	0	14.1µM	?
Cc1cc2c(NC(=O)CC(C)(C)CC(=O)O)cccc2nn1	0	-36	-	0
COc1ccc2nc(NC(=O)c3nc(SCc4ccccc4F)ncc3Cl)sc2c1	0	-	0	0
N#Cc1c(Nc2ccccc2Cl)s[nH]c1=O	8.91µM	0	7.94µM	?
O=C(NN1C(=O)/C(=C/c2cccs2)SC1=S)c1ccccc1	0	0	?	0
CN1CC=C2C(C#N)=C(N)C(C#N)(C#N)[C@H](c3cccc(Cl)c3)C2C1 (stereo partly drawn)	?	-36	20µM	0
CCOc1ccc(C(Nc2cccnc2)c2cc(Cl)c3cccnc3c2O)cc1 (stereo not drawn)	0	0	0	0
CCOC(=O)c1nc(Nc2ccc(Nc3ccccc3)cc2)c2ccccc2n1	0	0	5.01µM	7.08µM[quencher]
Fc1ccc(-c2nnc(CSc3nnc4ccccn34)o2)cc1	0	0	0	0
Cc1cc(N2CCOCC2)ccc1/C=C1/SC(=O)NC1=O	0	0	10µM	0
O=[N+]([O-])c1c(NCCCO)cc(Sc2nc3ccccc3s2)c2nonc12	0	0	2.2µM	?

Screening data as filed in PubChem.
